Data from PubChem BioAssay (NCI).
Compounds without any hit were thinned out: in the full panel of roughly 79,000, 15% have a hit. Values without a mark were called inactive. Active and inactive are the calls of the source. Cut-off read from the data, not from the text of the source: active = growth inhibition above about 70%; inactive = the rest.

How the values were obtained:
[1] = NCI Yeast Anticancer Drug Screen. Data for the rad50 strain (AID 155);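 note: 0% = growth of vehicle-only cultures of the same strain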; settings: S. cerevisiae rad50 strain growth inhibition, active compounds read high
Summary of the method: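 Inhibition values express reduced yeast growth in compound-treated cultures relative to vehicle-treated controls.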

[2] = NCI Yeast Anticancer Drug Screen. Data for the mec2-1 strain (AID 157); settings: S. cerevisiae mec2-1 strain, active compounds read high
Summary of the method: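 Readout is yeast growth inhibition, normalised to vehicle-treated controls, in the mec2-1 strain exposed to compound.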

[3] = NCI Yeast Anticancer Drug Screen. Data for the sgs1 mgt1 strain (AID 161);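 note: 0% = growth of cultures given vehicle only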; settings: S. cerevisiae sgs1 mgt1 strain, active compounds read high
Summary of the method: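 This yeast growth screen uses a strain with defined DNA-repair lesions; compound-treated growth is compared with vehicle-treated growth.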

[4] = NCI Yeast Anticancer Drug Screen. Data for the cln2 rad14 strain (AID 165);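 note: 0% = growth equal to vehicle treated cultures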; settings: S. cerevisiae cln2 rad14 strain, active compounds read high
Summary of the method: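 Relative to vehicle controls, growth inhibition of compound-treated cln2 rad14 yeast was recorded.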

[5] = NCI Yeast Anticancer Drug Screen. Data for the bub3 strain (AID 167); settings: S. cerevisiae bub3 mutant strain, active compounds read high
Summary of the method: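 Steps: expose the mutant yeast strain to compound; grow alongside vehicle-treated cultures; measure growth; express inhibition against the vehicle cultures.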

[6] = NCI Yeast Anticancer Drug Screen. Data for the mlh1 rad18 strain (AID 175); settings: S. cerevisiae mlh1 rad18 strain growth inhibition, active compounds read high
Summary of the method: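 Test agents were incubated with a yeast strain of defined genotype (DNA damage repair defect). Inhibition of growth was derived by comparison with vehicle-exposed cultures.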

[7] = at 5.0 µM (retest, dose inferred, filed as 0.5)
[8] = at 50.0 µM (retest, dose inferred, filed as 5.0)

Structure (SMILES) | growth inhibition [1, 7] | growth inhibition [1, 8] | growth inhibition ([1]; at 50.0 µM) | growth inhibition [2, 7] | growth inhibition [2, 8] | growth inhibition ([2]; at 50.0 µM) | growth inhibition [3, 7] | growth inhibition [3, 8] | growth inhibition ([3]; at 50.0 µM) | growth inhibition [4, 7] | growth inhibition [4, 8] | growth inhibition ([4]; at 50.0 µM) | growth inhibition [5, 7] | growth inhibition [5, 8] | growth inhibition ([5]; at 50.0 µM) | growth inhibition [6, 7] | growth inhibition [6, 8] | growth inhibition ([6]; at 50.0 µM)
c1ccc2c(c1)Cc1c-2nc2ccccc2c1N1CCOCC1 | 87% (active) | 98% (active) | 97% (active) | 17% | 99% (active) | 91% (active) | 6% | 98% (active) | 82.3% (active) | 18% | 98% (active) | 34.9% | 54% | 98% (active) | 67.5% | 25% | 98% (active) | 89.7% (active)
CCC1CCC2=C(C1)C(=O)c1ccccc1C2=O (stereo not given) | 6% | 91% (active) | 3.4% | 7% | 92% (active) | 49.5% | 11% | 96% (active) | 45% | 11% | 71% (active) | 49.3% | 9% | 94% (active) | 95.9% (active) | 6% | 97% (active) | 51.5%
CCCCCCCCCCCCN(CCO)CCO | 68% | 95% (active) | 74.9% (active) | 36% | 96% (active) | 79.3% (active) | 63% | 96% (active) | 89.5% (active) | 67% | 92% (active) | 73.8% (active) | 57% | 98% (active) | 60.6% | 41% | 91% (active) | 85.2% (active)
CC(=O)Oc1ccc(C23CC4CC(CC(C4)C2)C3)cc1 | -2% | 98% (active) | 98.8% (active) | -2% | 99% (active) | 98.5% (active) | 16% | 99% (active) | 98.6% (active) | -36% | 99% (active) | 96.6% (active) | 25% | 108% (active) | 98.8% (active) | 10% | 99% (active) | 98.3% (active)
CC(=O)OC(OC(C)=O)c1ccc([N+](=O)[O-])o1 | -7% | -39% | 99.4% (active) | -23% | -22% | 99% (active) | -5% | -10% | 99.3% (active) | -3% | -23% | 99.2% (active) | -20% | -87% | 99.5% (active) | 5% | 4% | 99% (active)
CCOC(CC)C(O)(c1ccc(N(C)C)cc1)c1ccc(N(C)C)cc1 (stereo not given) | -2% | 94% (active) | 98.3% (active) | -1% | 69% | 98.2% (active) | 0% | 95% (active) | 98.6% (active) | -3% | 63% | 97.5% (active) | 4% | 88% (active) | 98.7% (active) | 1% | 98% (active) | 98.2% (active)
COc1ccc(CCCCC(=O)O)cc1O | -155% | -161% | 40.9% | -52% | -54% | 14.1% | -56% | -65% | 29.9% | -57% | -55% | 61.9% | -69% | -80% | 2.5% | -117% | -117% | 28.4%
O=C1/C(=C/c2cccc(F)c2)CCCc2ccccc21 | 3% | 50% | 70% (active) | 4% | 36% | 37.2% | 13% | 67% | 82.5% (active) | -14% | 14% | 12.3% | 14% | 81% (active) | 75.5% (active) | 2% | 75% (active) | 72.7% (active)
CN(C)S(=O)(=O)c1cc(Cl)ccc1NN | -114% | -20% | 59.6% | -44% | -41% | 36.9% | -56% | -21% | 44% | -41% | -22% | 19.2% | -71% | -14% | 78.4% (active) | -119% | -32% | 48.6%
CCC(C)N(C(=O)c1ccccc1)c1ccccc1 (stereo not given) | -1% | -2% | 2.8% | 1% | -1% | 6.15% | 2% | -3% | -7.35% | 0% | 3% | 39.8% | -3% | -1% | -4.45% | -3% | 2% | -3.65%
